From PubChem BioAssay (Tox21)
Inconclusive results are not listed. A call without a number means that no potency is given here. Active and inactive are the calls of the source. Calls follow the shape of the dose curve; as a rule, active = well fitted cell-killing curve with a large enough effect in the repeat runs; inconclusive = weak or mixed curves, or effect the other way; inactive = flat fitted curve, though single readings scatter.

Experiment: cAMP Responsive Elements (CRE) small molecule antagonists, cell-based qHTS assay: qHTS cell viability counter screen (AID 2060913); also: nearly all actives have a fitted effect of over 40% in size
Settings: CRE-bla HEK293T viability, CellTiter-Glo luminescence, 5 h; series mostly up to 92.4 µM
How it was run: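 Cytotoxicity read in the same wells as the CRE-bla HEK293T antagonist assay: after 3 h compound with 0.25 uM NKH477 final and 2 h beta-lactamase substrate, CellTiter-Glo luminescence measured.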

SMILES	Potency
CN1CCCN=C1/C=C/c1cccs1	inactive
O=C(Cn1ccnc1[N+](=O)[O-])NCCO	inactive
CC(C(=O)O)c1cccc(Oc2ccccc2)c1 (stereo not given)	inactive
CC(C)(C)NC(=O)[C@@H]1CN(Cc2cccnc2)CCN1C[C@@H](O)C[C@@H](Cc1ccccc1)C(=O)N[C@H]1c2ccccc2C[C@H]1O	inactive
CCCCCOC(=O)Nc1nc(=O)n([C@@H]2O[C@H](C)[C@@H](O)[C@H]2O)cc1F	inactive
CC(O)CN (stereo not given)	inactive
c1cc(CCCc2ccncc2)ccn1	inactive
CCCCCCCC1CCCC1=O (stereo not given)	inactive
O=C(O)c1ccncc1	inactive
CO[Si](CCCNCCC[Si](OC)(OC)OC)(OC)OC	inactive
CCN[C@H]1C[C@H](C)S(=O)(=O)c2sc(S(N)(=O)=O)cc21	inactive
C[C@H]1C[C@H]2[C@@H]3CCC4=CC(=O)C=C[C@]4(C)[C@@]3(F)[C@@H](O)C[C@]2(C)[C@@]1(O)C(=O)CO	inactive
CCCCC[Si](OCC)(OCC)OCC	inactive
COC(=O)NCCC[Si](OC)(OC)OC	inactive
COc1cccc2c1C(=O)c1c(O)c3c(c(O)c1C2=O)C[C@@](O)(C(C)=O)C[C@@H]3O[C@H]1C[C@H](N)[C@H](O)[C@H](C)O1	inactive
CC1CCCCN1CCCOC(=O)c1ccc(OC2CCCCC2)cc1 (stereo not given)	inactive
Brc1c(NC2=NCCN2)ccc2nccnc12	inactive
O=C(O)c1ccccc1-n1cc(C(=O)O)c(=O)c2cc(Nc3c(F)cc(F)cc3Cl)c(Cl)cc21	inactive
Cc1cccc(C)c1O	inactive
CN(CC1(C)CCCO1)S(=O)(=O)c1ccc(Cl)c(S(N)(=O)=O)c1 (stereo not given)	inactive
